Data as given in PubChem BioAssay (NCI).
This is part of a sample that, as a whole, favours compounds with a hit. Of some 79,000 tested, about 15% had one in any assay. Cut-off read from the data, not from the text of the source: active = growth inhibition above about 70%; inactive = the rest.

What was measured:
[1] = NCI Yeast Anticancer Drug Screen. Data for the rad50 strain (AID 155);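 note: 0% = growth of vehicle-only cultures of the same strain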; details: S. cerevisiae rad50 strain growth inhibition; at 50.0 µM; active compounds read high
Procedure, shortened: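 Vehicle-treated cultures provide the reference for the growth inhibition reported for compound-exposed, repair-deficient yeast.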

[2] = NCI Yeast Anticancer Drug Screen. Data for the mec2-1 strain (AID 157); details: S. cerevisiae mec2-1 strain, at 50.0 µM, active compounds read high
Procedure, shortened: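 Mutant yeast (mec2-1) grown with compound; growth inhibition relative to vehicle control reported.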

[3] = NCI Yeast Anticancer Drug Screen. Data for the sgs1 mgt1 strain (AID 161);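 note: 0% = growth of cultures given vehicle only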; details: S. cerevisiae sgs1 mgt1 strain, at 50.0 µM, active compounds read high
Procedure, shortened: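 This yeast growth screen uses a strain with defined DNA-repair lesions; compound-treated growth is compared with vehicle-treated growth.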

[4] = NCI Yeast Anticancer Drug Screen. Data for the cln2 rad14 strain (AID 165);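 note: 0% = growth equal to vehicle treated cultures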; details: S. cerevisiae cln2 rad14 strain, at 50.0 µM, active compounds read high
Procedure, shortened: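 Readout is yeast growth inhibition versus vehicle-treated controls, using a strain with cln2 and rad14 alterations exposed to compound.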

[5] = NCI Yeast Anticancer Drug Screen. Data for the bub3 strain (AID 167); details: S. cerevisiae bub3 mutant strain, at 50.0 µM, active compounds read high
Procedure, shortened: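 Mutant yeast screening strain plus compound; vehicle-treated cultures serve as the 0% inhibition reference.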

[6] = NCI Yeast Anticancer Drug Screen. Data for the mlh1 rad18 strain (AID 175); details: S. cerevisiae mlh1 rad18 strain growth inhibition; at 50.0 µM; active compounds read high
Procedure, shortened: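 Genetically defined yeast (DNA repair-deficient) exposed to compounds; growth inhibition determined relative to vehicle.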

Measured: growth inhibition

CCn1c2ccccc2c2c3ncc4cccn4c3ccc21
inactive: [1] 10.8% | [2] -6.95% | [3] 19.4% | [4] 14.4% | [5] 7.95% | [6] 27.8%

CC12CCCCC1=C(F)C(F)(F)S2 (stereo unspecified)
inactive: [1] 0.15% | [2] -17.4% | [3] 7.45% | [4] 24.6% | [5] -2.45% | [6] 17.7%

S=c1[nH][nH]c(=S)c2[nH]cnc12
inactive: [1] 1.6% | [2] -3.1% | [3] -5.55% | [4] -18.4% | [5] 2.2% | [6] -0.4%

Cc1ccc(NC(=O)/C(CC(=O)c2c[n+](=O)c3ccccc3n2O)=N\NC(=O)C[n+]2ccccc2)cc1
inactive: [1] 14.1% | [2] -1.25% | [3] -1.75% | [4] 24.8% | [5] 20.3% | [6] -0.85%

O=S(=O)(O/C(=C(\OS(=O)(=O)C(F)(F)F)c1ccccc1)c1ccccc1)C(F)(F)F
inactive: [1] 6.9% | [2] -20.2% | [3] -21.1% | [4] -4.8% | [5] -2.65% | [6] 10%

CCSC(OC(C)=O)C(Nc1ccc([N+](=O)[O-])cc1[N+](=O)[O-])C(OC(C)=O)C(OC(C)=O)C(COC(C)=O)OC(C)=O (stereo unspecified)
inactive: [1] 23.7% | [2] 10.8% | [3] 6.2% | [4] 17.2% | [5] -0.6% | [6] 24.9%

CCCCCCCCCCCCCC(=O)OCCCC
inactive: [1] -25.6% | [2] -54.4% | [3] -59.1% | [4] -143% | [5] -52% | [6] -7.35%

C=CCCCCCCCCC1OCC(CC)C(CCC)O1 (stereo unspecified)
inactive: [1] 5.65% | [2] 10.1% | [3] -2.8% | [4] 47.5% | [5] 26.5% | [6] 39.3%

CCN(CC)c1nc(=O)c(C(=O)C(C)(C)C)c(C(C)(C)C)o1
inactive: [1] -14.9% | [2] -39% | [3] -34.1% | [4] -11.8% | [5] -9.15% | [6] -17.1%

CC(=O)N1CCN(C=S)CC1
inactive: [1] -16.5% | [2] -9.6% | [3] -5.65% | [4] 15.8% | [5] -4.05% | [6] -15.5%

NC(=S)N/N=C(\Cc1nc2ccc(Cl)cc2[nH]c1=O)C(=O)Nc1ccc(Cl)cc1
inactive: [1] -17.9% | [2] 2.35% | [3] -23.9% | [4] -10.2% | [5] -15.4% | [6] -9.05%

N#CCCNC=O
inactive: [1] -7.15% | [2] 0.4% | [3] -8.7% | [4] -7% | [5] 6.3% | [6] -4.95%

Cc1ccc(C2=CSc3ccccc3N2)cc1
inactive: [1] 24.8% | [2] 38% | [3] 45.6% | [4] -13.9% | [5] 62.5% | [6] 29.2%

C[N+](C)(C)CC(=O)N/N=C/c1oc(-c2cccc([N+](=O)[O-])c2)c(-c2cccc([N+](=O)[O-])c2)c1[N+](=O)[O-]
inactive: [1] 19.4% | [2] 11.7% | [3] 11.8% | [4] 16.3% | [5] -19% | [6] 3.35%

COC(OC)c1ccccc1CO
inactive: [1] -7.6% | [2] -28.5% | [3] -6.1% | [4] -41.5% | [5] 3.65% | [6] -14.8%

C=C1C(=O)O[C@@H]2/C=C(/C)[C@@H](OC(C)=O)C/C=C(\C)C(O)[C@@H](OC(=O)/C(C)=C\C)C12 (stereo partly specified)
inactive: [1] 17.4% | [2] -0.2% | [3] 22.5% | [4] 9.1% | [5] 12.6% | [6] -50.4%

CC(C)NC(=O)CCSCCC(=O)NC(C)C
inactive: [1] 3.6% | [2] -10.7% | [3] -3.75% | [4] -6.8% | [5] -17.9% | [6] 10.1%

O=C(CCCc1ccccc1)OCC(=O)c1ccc(-c2ccccc2)cc1
inactive: [1] 19.4% | [2] 6.45% | [3] 11.2% | [4] 3.45% | [5] 12.8% | [6] 14.6%

O=[N+]([O-])c1ccc2c(c1)Sc1ccccc1N2CCCCCl
inactive: [1] -24% | [2] -15.8% | [3] -49.2% | [4] -7.25% | [5] -1.8% | [6] -23.2%

COC(=O)C(OC)(OC)C(O)c1ccccc1 (stereo unspecified)
inactive: [1] 34.4% | [2] 4.6% | [3] 49% | [4] 4.95% | [5] -9.35% | [6] 6.8%

NNC(=O)c1ccccc1Cl
inactive: [1] -11.2% | [2] -21.1% | [3] -11.9% | [4] 0.4% | [5] -3.8% | [6] -25.9%

CCCCCCCCCCCCCCCCCCCCC1CC(=O)OC1=O (stereo unspecified)
inactive: [1] 41.6% | [2] 11.8% | [3] 36.4% | [4] 9.45% | [5] 2.7% | [6] 29.2%

CC1CCC(=O)C(C(=O)CC2CC(=O)NC(=O)C2)C1 (stereo unspecified)
inactive: [1] 31.6% | [2] 1.45% | [3] 19.7% | [4] -30.3% | [5] 2.3% | [6] 4.55%

O=C(/C=C/c1ccccc1)SCc1ccccc1
inactive: [1] -2.9% | [2] 14% | [3] 11.2% | [4] -2.1% | [5] -4.75% | [6] 2.35%

CCOC(=O)CC1(C)OCC(c2ccccc2)O1 (stereo unspecified)
inactive: [1] 8.8% | [2] -0.55% | [3] -3.6% | [4] -15% | [5] 9.35% | [6] -3.1%

C[C@H]1C(=O)OCN1S(=O)(=O)C(C)(C)C
inactive: [1] -0.05% | [2] 25% | [3] 16.1% | [4] -1.8% | [5] 16.1% | [6] -2.95%

C/C(=C/CNc1ncnc2c1ncn2CCC(=O)O)CO
inactive: [1] -22.4% | [2] 12.5% | [3] -31.7% | [4] 1.65% | [5] 1.7% | [6] -0.5%

Cc1nnc2n1N=C(c1ccccc1)C(c1ccccc1)S2 (stereo unspecified)
inactive: [1] 31.8% | [2] 29.9% | [3] 33.5% | [4] 25.9% | [5] 57.4% | [6] 40.3%

Cc1nc(/N=C(\N)Nc2ccc(Cl)c(Cl)c2)[nH]c(=O)c1Cc1ccccc1
inactive: [1] 2.3% | [2] 1.65% | [3] -10.1% | [4] -6.75% | [5] -5.05% | [6] 3.65%

N#Cc1ccccc1Br
inactive: [1] 21.4% | [2] -19.8% | [3] 21.1% | [4] 11.8% | [5] 11.8% | [6] 29.8%

COc1ccc(NC(=O)Cc2cc3ccccc3oc2=O)cc1
inactive: [1] 8.05% | [2] 1.05% | [3] -3.75% | [4] -46.3% | [5] -0.3% | [6] 7.95%

COC(=O)c1cccc(Cl)c1C(=O)c1ccc(C)cc1C
inactive: [1] -25% | [2] -8.3% | [3] -9.1% | [4] -52.9% | [5] 31.1% | [6] 11.4%

COc1ccc(C(=O)C[n+]2cc(Br)cc(Br)c2)cc1
inactive: [1] 7.9% | [2] -12.8% | [3] -7% | [4] -3.95% | [5] 14.1% | [6] -8.95%

CCC(=O)c1cc(-c2ccccc2)nc2ccc(OC)cc12
inactive: [1] 2.6% | [2] 1.2% | [3] 11.5% | [4] -23.4% | [5] -12.2% | [6] -24.4%

COc1ccc([N+](=O)[O-])c2c(NCC(O)CO)ccnc12 (stereo unspecified)
inactive: [1] -0.35% | [2] -11% | [3] -9.7% | [4] -8.2% | [5] -25.1% | [6] -47.2%

O=S1(=O)CCCCc2ccccc21
inactive: [1] 7.35% | [2] -0.75% | [3] 3.75% | [4] -9.35% | [5] 1.85% | [6] -23.2%

COc1ccc(-c2nnc(-c3ccc(OC)cc3)o2)cc1
inactive: [1] 20.1% | [2] -2.85% | [3] 16.5% | [4] 0.2% | [5] 1.15% | [6] -7.95%

CN(C)C(=S)c1cccc2ccccc12
inactive: [1] 5.1% | [2] -10.5% | [3] -1.95% | [4] -31.4% | [5] -27.2% | [6] -8.45%

Cc1cccc(-c2nc3sc(-c4cccc(C)n4)nc3s2)n1
inactive: [1] -9.7% | [2] 3.05% | [3] -13.3% | [4] -29.6% | [5] 4.05% | [6] -16.3%

Cc1nc(Cl)c2cnccn12
inactive: [1] -4.2% | [2] -1.85% | [3] 7.8% | [4] -37.5% | [5] -1.25% | [6] 0.2%

CCCCCCCOC(=O)C(N)c1ccccc1 (stereo unspecified)
inactive: [1] -5.2% | [2] -32.1% | [3] -22.4% | [4] 7.5% | [5] -7.6% | [6] 4.1%
